High-throughput results deposited in PubChem by National Center for Advancing Translational Sciences (NCATS).
In the library only some 21% were active in any assay of this set; here they are far more common.
ELG1 repair inh: ELG1-dependent DNA repair inhibition; HEK293T ELG1-luciferase reporter, luminescence, 16 h; DNA damage induced by 5-fluorouridine; Potency, µM (series often up to 46.1 µM), without a hit: at the top dose activity change, negative = inhibition, hits mostly inhibitors; actives 2.3% (n = 330,000); also: potency is read from the fitted curve at half-maximal effect; nearly all actives have a fitted effect of over 55% in size
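Luminescence from the luciferase reporter, measured 30 min after ONE-Glo reagent at room temperature, was the read-out. Beforehand, 2,000 cells per well were exposed for 16 hr at 37 °C to 5-fluorouridine together with compound or vehicle.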
TDP1 cell noCPT: qHTS for Inhibitors of human tyrosyl-DNA phosphodiesterase 1 (TDP1): qHTS in cells in absence of CPT; DT40 Tdp1-/- hTDP1 cells, no CPT, ATP luminescence, 48 h; Potency, µM (series often up to 46.2 µM), for the others: at the top dose activity change, negative = growth inhibition, usual class: inhibitors; actives 15% (n = 420,000); also: potency is read from the fitted curve at half-maximal effect; nearly all actives have a fitted effect of over 55% in size
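Stably hTDP1-transfected Tdp1-null chicken DT40 cells were treated with library compounds minus camptothecin and grown for at least 48 hr at 37 °C, after which cellular ATP was quantified by luminescence.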
IL1B secr inh: inflammasome signaling inhibition, IL-1 beta readout; THP-1 LPS/ATP IL-1B secretion, AlphaLISA, 16 h; stronger effect = lower value; activity change, % at 57.5 µM; actives 4.7% (n = 360,000); AID 743279; in the data active = activity change below about -50%; inconclusive = mostly about -30% to -49%
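Secreted IL-1B measured by AlphaLISA bead assay after 16 h compound exposure of THP-1 cells; compounds (final up to 57.5 uM) added 1 h before LPS (250 ng/mL) and ATP (1.25 mM) stimulation; lower signal means less secretion.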
RORgamma inh: ROR gamma (mouse) transcription inhibition; P51450; Drosophila S2 Gal4-RORgamma UAS-luciferase reporter, 20 h; Potency, µM (series often up to 53.6 µM), for the others: at the top dose activity change, negative = inhibition, usual class: inhibitors; actives 5.4% (n = 310,000); also: potency is read from the fitted curve at half-maximal effect; nearly all actives have a fitted effect of over 60% in size
Target sequence (P51450 whole entry, looked up, the tested form may be a part): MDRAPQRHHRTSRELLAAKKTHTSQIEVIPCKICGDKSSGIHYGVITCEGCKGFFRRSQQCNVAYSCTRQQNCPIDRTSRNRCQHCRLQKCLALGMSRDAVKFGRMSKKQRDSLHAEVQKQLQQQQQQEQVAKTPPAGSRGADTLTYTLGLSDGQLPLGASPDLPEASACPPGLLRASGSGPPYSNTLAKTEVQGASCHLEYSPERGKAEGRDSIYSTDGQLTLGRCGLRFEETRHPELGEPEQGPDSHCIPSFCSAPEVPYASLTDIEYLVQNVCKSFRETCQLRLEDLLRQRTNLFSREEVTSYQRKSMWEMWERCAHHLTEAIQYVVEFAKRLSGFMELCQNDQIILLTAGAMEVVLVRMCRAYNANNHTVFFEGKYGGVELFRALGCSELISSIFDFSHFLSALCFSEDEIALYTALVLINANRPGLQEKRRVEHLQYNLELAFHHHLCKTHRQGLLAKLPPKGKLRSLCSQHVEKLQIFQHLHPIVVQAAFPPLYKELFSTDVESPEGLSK
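Stably transfected Drosophila Schneider cells are the test system, with ROR gamma fused to Gal4 and luciferase under UAS control; luminescence is read after 20 hr of 700 uM copper sulfate induction at ambient temperature.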
DT40 TDP1 CPT: DT40-hTDP1 cell growth loss with CPT; chicken DT40 Tdp1-/-;hTDP1 cells + 20 nM CPT, ATP luminescence, 48 h; Potency, µM (highest dose often 46.2 µM), inactives show at the highest dose activity change, negative = growth inhibition, most hits filed as inhibitors; actives 12% (n = 420,000); also: potency is read from the fitted curve at half-maximal effect; nearly all actives have a fitted effect of over 55% in size
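Cell growth measured by CellTiter-Glo luminescence after a minimum 48 h, 37 C compound exposure with 20 nM CPT in Tdp1-knockout DT40 cells stably expressing hTDP1, seeded 400/well; qHTS titration format.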
VP16 counter: Gal4-VP16 reporter inhibition counter-screen; Drosophila S2 Gal4-VP16 UAS-luciferase, luminescence, 20 h; Potency, µM (doses to about 53.6 µM), without a hit: at the top dose activity, negative = inhibition, usual class: inhibitors; actives 3.5% (n = 310,000); AID 2546;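 also: Gal4-VP16 expression switched on by copper sulfate through the metallothionein promoter; potency is read from the fitted curve at half-maximal effect; nearly all actives have a fitted effect of over 50% in size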
Numbers without * were called inactive; ? = inconclusive; / = no result shown; [ ] = dose if it differs, or a comment. Unless noted, calls follow the shape of the dose curve; as a rule, active = well fitted curve in the direction sought with a large enough effect; inconclusive = small, poorly fitted or top-dose-only effect, or another doubt; inactive = no such curve, though single readings can be large; an effect the other way counts as inactive or inconclusive. % is scaled to controls: 0 for no effect and ±100 for the full control effect.

SMILES	ELG1 repair inh	TDP1 cell noCPT	IL1B secr inh	RORgamma inh	DT40 TDP1 CPT	VP16 counter
Cc1cccc(C)c1NC(=O)NNC(=O)c1cc(C(C)(C)C)nn1Cc1ccccc1	-17%	?	-4	-29%	-15%	2%
CCC(CC)c1nnc(NC(=O)C2CC(=O)N(C3CCCC3)C2)s1 (stereo not drawn)	-7%	-12%	31	1%	-3%	-3%
O=c1cccc(-c2ccc3ccccc3c2)o1	/	?	-6	/	-3%	/
CCN(CC)C(=S)Nc1ccc(Cl)c(Cl)c1	-12%	?	5	18µM*	-9%	?
Cc1c(C(=O)NCCCN2CCOCC2)oc2c1C1(CCC2)SCCS1	?	23µM*	0	31%	12µM*	2%
COc1ccccc1-c1nc2c3ccccc3nc(=S)n2[nH]1	8%	-30%	0	0.35µM*	?	1.3µM*
O=C(N/N=C/c1cccs1)c1cc(-c2ccncc2)nc2ccccc12	-22%	0.58µM*	19	5µM*	0.58µM*	7.1µM*
CCn1c(-c2cccnc2)n[nH]c1=S	-8%	-7%	3	?	-1%	-10%
C/C(N)=C(/C#N)C(=O)COC(=O)CSc1ccccc1	-7%	-11%	10	-40%	-11%	8%
CCOC(=O)N/N=C\c1ccc([N+](=O)[O-])s1	21µM*	23µM*	-1	-14%	16µM*	3%
COc1ccc(C2/C=C\CN(C(=O)c3ccccc3)C(Cc3ccccc3)C(=O)N2Cc2ccc(F)cc2)cc1 (stereo not drawn)	/	/	/	?	/	-10%
CC(NC(=O)CSC1=NCCS1)c1ccccc1 (stereo not drawn)	16%	-3%	-55*	5µM*	8%	-4%
Cc1ccc2[nH]c(=O)c(CN(Cc3cccs3)Cc3nnnn3Cc3ccccc3)cc2c1	?	?	?	?	-28%	5%
O=[N+]([O-])c1cccc(C(=Nc2ccccc2)NO)c1	-4%	?	-2	17%	-19%	0%
O=C(N1CCCCC1)N1CCN(c2ccc(Cl)cc2)CC1	-8%	?	?	?	-27%	-1%
CC(=O)Nc1ccc(/C=C/C(=O)c2ccc3c(c2)OCCO3)cc1	8%	?	-102*	?	?	-17%
CCCNC(=O)C1(C)CCN(Cc2cc(-c3ccccc3)on2)C1 (stereo not drawn)	/	15µM*	-2	/	?	/
CCNC(=O)C1(C)CCN(C(=O)c2ccc3snnc3c2)C1 (stereo not drawn)	/	6%	22	/	-10%	/
CCNc1ncc2nc(-c3ccc(F)cc3)c(=O)n(-c3ccc(OC)cc3)c2n1	/	0.58µM*	/	-22%	0.73µM*	-11%
COc1cc2c3nnc(-c4ccc(F)cc4)c-3cn(Cc3ccccc3F)c2cc1OC	?	2.6µM*	-60*	6.3µM*	3.7µM*	5µM*
O=C(O)C1CCC2CCCC21 (stereo not drawn)	/	-9%	18	/	0%	/
COc1ccc(-c2csc(N(CC3CCCO3)C(=O)c3ccco3)n2)cc1 (stereo not drawn)	?	21µM*	-15	4%	21µM*	-2%
O=C(CNC(=O)C1CCCCC1)OCC(=O)c1ccccc1	/	-22%	/	/	6%	/
CC(=O)c1ccc(S(=O)(=O)N(C)CC(=O)N2CCCCCC2)cc1	11%	4%	-2	40%	-16%	-5%
COc1cc(OC)cc(-c2c(-c3ccc(F)cc3)c3cc(-c4ccc5[nH]ccc5c4)ccc3n2C)c1	2%	?	-19	/	29µM*	/
SMILES	ELG1 repair inh	TDP1 cell noCPT	IL1B secr inh	RORgamma inh	DT40 TDP1 CPT	VP16 counter
Cn1c(CSCc2ccccc2)n[nH]c1=S	0%	-20%	6	11µM*	8%	?
O=C(NCc1ccccc1OC(F)(F)F)C1CCC(=O)N(CCCN2CCOCC2)C1 (stereo not drawn)	/	-1%	2	/	9%	/
CCOc1ccc(CC(=O)NCCc2csc(-c3ccc(Cl)cc3)n2)cc1	/	16µM*	/	/	?	/
CCCn1c(N)c(Sc2ccc([N+](=O)[O-])cc2)c(=O)n(CCC)c1=O	5%	?	-16	18%	-14%	3%
COc1ccc(NS(=O)(=O)c2ccc3oc(SC(C)C(N)=O)nc3c2)cc1 (stereo not drawn)	-4%	12µM*	-12	?	16µM*	?
COc1ccc([C@@H]2C[C@H]3[C@@H](CN2S(=O)(=O)c2ccccc2)C(=O)C[C@@H](c2ccccc2F)N3S(=O)(=O)c2ccc(C)cc2)cc1	/	?	16	/	-27%	/
N=C1CCCN1CC(=O)c1ccc(Br)cc1	?	8%	-7	3%	0%	14%
CNc1ccc(C(=O)Oc2cc(O/N=[N+](\[O-])N(C)C)c([N+](=O)[O-])cc2[N+](=O)[O-])cc1	/	/	/	13%	/	-5%
COc1cc(COc2ccc3c(C)c(Cc4ccccc4)c(=O)oc3c2)cc(OC)c1OC	?	?	5	2%	?	1%
Cc1cccc(Cc2cccc(C)c2O)c1O	/	?	-16	/	5%	/
CCOC(=O)/C(=C\c1cccc(O)c1)c1nc2sc(C)c(C)c2c(=O)[nH]1	?	23µM*	-102*	39%	9.2µM*	2%
CCNc1nc(NC(N)=S)nc(NC(C)(C)C)n1	15%	-21%	12	?	13%	-11%
C=CCc1cccc(C2Nc3ccccc3C(=O)N2O)c1O (stereo not drawn)	?	-27%	-6	7.1µM*	-21%	?
O=C(Cc1ccc(Br)cc1)Nc1cccc(-c2cn3c(n2)SCC3)c1	?	?	-76*	25%	?	3%
CCOC(=O)c1c(S(=O)(=O)N2CCCC(C(=O)Nc3cc(C)ccn3)C2)c(C)n(C)c1C (stereo not drawn)	/	-22%	/	/	-28%	/
Cc1ccc2oc(-c3cccc(NC(=O)c4cccc5c(Cl)cccc45)c3)nc2c1	/	5%	/	/	1%	/
O=C1CCCCN1CCCC(=O)N1CCCC(Nc2ccccc2)C1 (stereo not drawn)	5%	-9%	9	9%	-15%	5%
CCNC(=S)N/N=C(\C)c1ccc(Cl)s1	-27%	4.1µM*	0	0.71µM*	4.1µM*	1.4µM*
